Only some compounds are listed: those with a hit (about 0.67% of all), similar ones and a draw of the others.
CaV13 ICDI inh: Disruptors of the CACNA1D IQ motif to Ca2+-dependent inactivation inhibitor domain association, primary screening, Förster resonance energy transfer in intact living …. HEK cells, CFP/YFP FRET ICDI-IQ, plate reader, 10 min; percent FRET-ratio fall versus neutral wells. inhibition, % at 12.3 µM. 0.098% of 340,000 active;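 active = mean replicate inhibition of at least 30% and at least 1% of replicates passing that level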;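 note: 0% = median of the neutral control wells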
GC-A act: GC-A (human) enzyme activation. P16066. HEK293 GC-A cells, cGMP TR-FRET, EC30 ANP; 0% at EC30 ANP, 100% saturating ANP. activation, % at 10 µM. 0.14% of 370,000 active; in the data active = activation above about 40%
Target sequence (P16066 whole entry, looked up): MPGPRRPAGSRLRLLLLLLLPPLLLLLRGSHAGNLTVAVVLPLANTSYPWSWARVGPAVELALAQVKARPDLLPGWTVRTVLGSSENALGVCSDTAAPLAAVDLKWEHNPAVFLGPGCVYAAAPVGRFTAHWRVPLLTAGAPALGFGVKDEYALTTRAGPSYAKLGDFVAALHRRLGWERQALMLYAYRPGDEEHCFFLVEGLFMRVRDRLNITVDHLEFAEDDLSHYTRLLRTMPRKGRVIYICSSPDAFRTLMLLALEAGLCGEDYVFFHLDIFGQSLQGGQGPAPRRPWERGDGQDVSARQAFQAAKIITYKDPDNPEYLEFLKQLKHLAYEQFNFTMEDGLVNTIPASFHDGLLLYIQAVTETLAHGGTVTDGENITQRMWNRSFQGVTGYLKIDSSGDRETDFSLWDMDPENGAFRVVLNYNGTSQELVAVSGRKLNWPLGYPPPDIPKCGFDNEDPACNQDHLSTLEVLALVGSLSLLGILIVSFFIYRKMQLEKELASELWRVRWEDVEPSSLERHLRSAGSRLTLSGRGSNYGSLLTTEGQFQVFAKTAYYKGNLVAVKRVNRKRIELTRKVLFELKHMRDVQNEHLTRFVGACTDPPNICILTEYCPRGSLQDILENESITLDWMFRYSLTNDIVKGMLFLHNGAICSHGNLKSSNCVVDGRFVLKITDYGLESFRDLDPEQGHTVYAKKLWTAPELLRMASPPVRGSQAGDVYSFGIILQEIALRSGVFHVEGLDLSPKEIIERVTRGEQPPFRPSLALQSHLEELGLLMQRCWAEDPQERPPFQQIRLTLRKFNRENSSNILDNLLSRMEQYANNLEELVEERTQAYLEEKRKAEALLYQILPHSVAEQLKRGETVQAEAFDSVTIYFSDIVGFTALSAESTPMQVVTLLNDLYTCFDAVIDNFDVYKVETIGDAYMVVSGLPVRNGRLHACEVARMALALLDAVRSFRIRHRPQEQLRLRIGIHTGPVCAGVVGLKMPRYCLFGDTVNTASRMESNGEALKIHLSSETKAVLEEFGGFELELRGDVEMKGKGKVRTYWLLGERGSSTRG
GC-B act: GC-B (human) receptor activation; P20594; HEK293-GC-B cells, CNP EC30, cGMP TR-FRET; 0% at EC30 CNP, 100% saturating CNP; activation, % at 10 µM; 0.11% of 370,000 active;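 active = activation at 10 µM reaching about 35% in either raw or pattern-adjusted values, limit read from the data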
Rin1 Abl inh: human Rin1-Abl interaction inhibition. P00519+Q13671. 0.4% of 360,000 active. TR-FRET Rin1/Abl binding, biochemical. inhibition, % at 7.35 µM. AID 588664; in the data active = inhibition above about 5%, passing the limit was not always enough
* marks the source's active call; other numbers are inactive results; / = not tested or not shown; + = active, no number.

SMILES	CaV13 ICDI inh	GC-A act	GC-B act	Rin1 Abl inh
Cc1c(C(=O)NCc2cccc(C(F)(F)F)c2)sc(=O)n1Cc1ccc(C(=O)N(C)C)cc1	47*	2	-4	-1
O=C(Cn1nnc(-c2ccncc2)n1)Nc1ccc(F)cc1F	/	5	-7	/
COc1ccc(-c2[nH]ncc2N=Nc2cc(C)cc(C)c2)cc1	-3	-1	55*	5
Cc1ccc(NC(=O)/C(=C\c2ccc([N+](=O)[O-])cc2)NC(=O)c2ccccc2)cc1	-6	-1	-1	2
COC(=O)[C@@]12CCCCC3=C1N(CCC3)C(=O)[C@H]2CC(=O)N1CCSCC1	/	2	-1	/
CCOc1ccc(NS(=O)(=O)c2ccc(C(=O)N(CC)CC(=O)NCc3cccs3)cc2)cc1	/	-1	8	0
CC(=O)c1cccc(-c2ccnc3c2CC(C(=O)NCc2ccc(F)c(F)c2)O3)c1 (stereo not drawn)	44*	0	2	0
CCc1ccc(Nc2nnc(SC3CCOC3=O)s2)cc1 (stereo not drawn)	-3	48*	1	-6
O=C(NCc1ccccc1)c1ccc(Br)cc1Br	-7	1	-1	-4
CCOc1ccc(C2C(C#N)=C(N)Oc3cc(O)ccc32)cc1OCC (stereo not drawn)	58*	-2	-5	2
Cc1ccc(-c2nc3ccsc3c(=O)[nH]2)cc1	60*	-1	6	3
O=C1OCCC1Sc1nc(-c2ccccc2)cs1 (stereo not drawn)	-1	72*	12	1
O=[N+]([O-])c1c(Nc2ccccc2O)cc(Cl)c2nonc12	-4	40	42*	-2
CC(C)c1ccc(/C=c2\sc3nc(-c4ccncc4)nn3c2=O)cc1	-5	41*	-18	-1
CCc1nc2ccc(C(=O)NCCc3c[nH]c4ccccc34)cn2c1N(C=O)CCC(C)C	38*	1	4	0
O=C(CCC1CCCN(c2ncccn2)C1)N1CCN(c2ccccn2)CC1 (stereo not drawn)	-2	-1	0	3
CC(C)(N[C@@H](Cc1ccccc1)C(=O)NCCCc1ccccc1)C(=O)NCc1ccccc1	/	-2	-6	/
CN(c1ccc(O)cc1)c1nc(O)c(C2=c3ccccc3=NC2=O)s1	-3	41*	-5	-7
Cc1c(Cl)ccc2sc(NC(=O)CN3C(=O)c4ccccc4C3=O)nc12	-4	11	-4	-1
CC(C)Cn1c(=O)cc(N2CCN(c3cccc(C(F)(F)F)c3)CC2)[nH]c1=O	/	-1	-7	/
COc1ccc(CN2C(=O)C(C)Nc3ncnc(N4CCOCC4)c32)cc1 (stereo not drawn)	-5	1	3	1
CN(CCO)c1ccc2c(c1)Oc1ccccc1CN(Cc1cn(Cc3ccc(C(F)(F)F)cc3)nn1)S2(=O)=O	/	-1	0	/
Cc1ccc2sc(NC(=O)CN3C(=O)CCC3=O)nc2c1C	-6	50*	7	-1
CC(C)(C)C1CCc2sc(-c3nnc(CCl)o3)cc2C1 (stereo not drawn)	3	6	-5	-1
CCn1c(-c2ccsc2)nc2c1c(=O)[nH]c(=O)n2Cc1ccccc1	-4	31	42*	-1
SMILES	CaV13 ICDI inh	GC-A act	GC-B act	Rin1 Abl inh
CC(C)(C)C(=O)Cn1ncc(Cl)c(Cl)c1=O	-4	42*	-8	4
CCCCn1c(=O)[nH]c(=O)c2c1nc(-c1ccc(OCCC)c(OCC)c1)n2C	6	-3	-5	-1
COc1cccc(NC(=O)C2CCCN2C(=O)NCc2ccccc2)c1 (stereo not drawn)	/	4	-6	/
O=C(O)c1ccccc1C(=O)c1cccc2c(F)cccc12	-9	6	2	-2
COc1ccc(C(c2c(C)[nH][nH]c2=O)c2c(C)[nH][nH]c2=O)cc1Br	-6	5	9	1
Cc1nc2ccccc2n1C1CC(=O)N(N(C)C)C1=O (stereo not drawn)	-9	-1	-3	3
O=C1C=C(c2ccc(F)cc2OCc2ccccc2)C[C@@H](c2ccc3c(c2)OCO3)C1	-12	30	39*	1
Cc1cc(-c2n[nH]c(=S)n2N=Cc2ccc(O)cc2)n[nH]1	/	3	-5	/
COc1ccc(OC)c(/C(C)=N/Nc2ccc(C(=O)O)cc2)c1	-18	2	-4	-4
CCC1(O)C(=O)OCc2c1cc1n(c2=O)Cc2cc3cc(O)ccc3nc2-1 (stereo not drawn)	/	56*	0	-8
CCOc1cc(/C=C2/C(=O)ON=C2C)ccc1OCc1ccccc1	-12	43*	37*	/
Cc1cc(C)nc(SCC(=O)Nc2ccc(S(=O)(=O)Nc3onc(C)c3C)cc2)n1	80*	-2	-10	-2
O=c1c(Cl)c(Cl)cnn1Cc1ccc(F)cc1	-14	6	4	-4
COC1(NC(=O)c2ccccc2)C(C)=CC(=O)C=C1C	-4	-1	6	-1
Cc1ccc(-n2nnnc2SCC(=O)N2Cc3ccccc3CC2C(=O)O)cc1 (stereo not drawn)	13	0	0	-4
O=C1/C(=C/C=C/c2ccco2)SC(=S)N1c1ccc(O)cc1	-6	-4	-1	5.7*
CCOc1ccc(S(N)(=O)=O)cc1-c1nc2c(C(C)(C)C)nn(C)c2c(=O)[nH]1	-2	52*	61*	2
Oc1ccc2ccccc2c1C=NN1CCN(Cc2ccc(Cl)cc2)CC1	/	5	-9	/
COc1ccc2oc(=O)c(-c3nc(C)cs3)cc2c1	-16	0	6	-18
Cc1ccc(OCC(=O)NNc2c3ccccc3nc3ccccc23)cc1	48*	15	14	-3
Cc1cccn2c(=O)c3cc(C(N)=S)c(=N)n(CCCN4CCOCC4)c3nc12	+	14	-1	-9
CCOC(=O)c1cnc(-n2cc(C)cn2)nc1NCc1ccc2c(c1)OCO2	-6	34	45*	1
CCN1CCN(c2cc(C)c3cc(NC(=O)c4ccc(OC)c(OC)c4)ccc3n2)CC1	-5	-6	47*	-2
CCN(CC)C(=O)CC[C@H]1CC[C@]2(CCCN(C(=O)C3CCCC3)C2)O1	/	0	-5	/
N#CC(C#N)=C1C=CC=CN1/C(=C\c1ccccc1)C(=O)c1cccs1	63*	-37	-2	-4
CC(C)CNc1nnnc2c1sc1nc(N3CCOCC3)c3c(c12)CC(C)(C)SC3	0	52*	40*	-1
CN1CCC(N[C@@H](Cc2ccccc2)C(=O)NCC(c2ccccc2)c2ccccc2)(C(=O)NC2CCCCC2)CC1	/	-26	-18	/

Screens as filed in PubChem.
